These results are taken from PubChem BioAssay.

Active and inactive are the calls of the source.

For one assay, the target named is Albumin (Bos taurus) (UniProt P02769). Description: bovine serum albumin binders on microarray, profiling panel, artefact control for SMM control protein annotation, biochemical, small-molecule microarray, Alexa647 label, 635/667 nm fluorescence (AID 1118).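 Note: score merges 667 nm emission intensity and signal-to-noise per printed compound spot.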 Particulars: BSA-A647 binding, fluorescence 635 nm, higher = more signal.
A short description of assay [1]: small-molecule microarray binders of probe aXIP, primary screen, biochemical, NeuroSMM set, 635/667 nm fluorescence (AID 1119).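 Note: probe is the protein aXip251-270 applied at 1 µg/mL to compound-printed slides; binding of probe to printed compounds measured as 667 nm fluorescence plus signal to noise.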 The settings on record: higher = more signal, called active from +8 up or from −8 down.
Assay [2] can be described thus: small-molecule binders of probe aNOTCH3, primary screen, biochemical, small-molecule microarray, 635/667 nm fluorescence (AID 1120).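 Note: probe is a biotin-tagged antibody raised against NOTCH3 rather than NOTCH3 protein; score merges spot fluorescence near 667 nm with spot signal to noise.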 Particulars: higher = more signal.
Assay [3] is described as follows: small-molecule binders of probe aNOTCH2, primary screen, biochemical, small-molecule microarray, 635/667 nm fluorescence (AID 1121).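 Note: score merges feature fluorescence read at 667 nm with its signal to noise.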 The settings on record: higher = more signal.
Assay [4] addresses Carbonic anhydrase 2 (Homo sapiens) (UniProt P00918). The experiment in a line: CAII small-molecule binders, profiling panel, biochemical, small-molecule microarray, Alexa647-labelled CAII (AID 1122). The settings on record: CAII-A647 binding fluorescence, higher = more signal.
Assay [5] is described as follows: COS7 lysate on small-molecule microarray, probe aHis, 635 nm (AID 1123).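 Note: z-score combines 667nm fluorescence intensity with signal-to-noise per printed compound spot.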 Particulars: COS7 cell lysate, fluorescence, higher = more signal.
Assay [6] can be described thus: compound binding in COS7 lysate, probe aLAP1, primary screen, cell lysate, small-molecule microarray (AID 1124).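 Note: lysate comes from COS7 cells expressing LAP1 and is applied at 0.3 µg/mL; score merges spot fluorescence near 667 nm with signal-to-noise over triplicate slides.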 The settings on record: probe aLAP1, fluorescence, higher = more signal.
For the next assay, the system named is Sam68 (KHDRBS1). The experiment in a line: Sam68 small-molecule binders, primary screen, biochemical, small-molecule microarray, 635 nm fluorescence (AID 1125).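 Note: score merges 667 nm channel intensity with signal to noise over triplicate slides.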 The settings on record: small-molecule microarray binding, higher = more signal.
The subject of assay [7] is Chordin-like protein 2 (CHRDL2). Description: CHRDL2 small-molecule binders, primary screen, biochemical, small-molecule microarray, 635 nm fluorescence (AID 1126).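 Note: printed compound slides probed with Chrdl2 protein at 4 µg/mL for 1 h at 4 C; score merges 667 nm emission intensity with signal to noise over three replicate slides.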 Particulars: small-molecule microarray binding, fluorescence 635 nm; higher = more signal.
Assay [8] deals with Concanavalin-A (Canavalia ensiformis) (UniProt P02866). Description: ConA small-molecule binders, primary screen, artefact control for SMM control protein annotation, biochemical, small-molecule microarray, Alexa647 label, 635 nm (AID 1127).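 Note: z combines 667 nm emission intensity with signal-to-noise across three replicate slides.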 Particulars: ConA-A647 binding fluorescence, higher = more signal.
Sequence of Concanavalin-A (Canavalia ensiformis) (P02866 whole entry, looked up): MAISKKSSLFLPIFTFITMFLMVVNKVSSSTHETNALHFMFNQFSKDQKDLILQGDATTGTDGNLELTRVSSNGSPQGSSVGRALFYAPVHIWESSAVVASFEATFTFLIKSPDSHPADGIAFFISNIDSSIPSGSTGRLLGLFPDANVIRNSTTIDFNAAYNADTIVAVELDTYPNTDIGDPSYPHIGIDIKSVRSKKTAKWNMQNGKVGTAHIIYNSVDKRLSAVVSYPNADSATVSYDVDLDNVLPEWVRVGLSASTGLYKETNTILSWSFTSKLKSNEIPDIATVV

Sequence of Albumin (Bos taurus) (P02769 whole entry, looked up): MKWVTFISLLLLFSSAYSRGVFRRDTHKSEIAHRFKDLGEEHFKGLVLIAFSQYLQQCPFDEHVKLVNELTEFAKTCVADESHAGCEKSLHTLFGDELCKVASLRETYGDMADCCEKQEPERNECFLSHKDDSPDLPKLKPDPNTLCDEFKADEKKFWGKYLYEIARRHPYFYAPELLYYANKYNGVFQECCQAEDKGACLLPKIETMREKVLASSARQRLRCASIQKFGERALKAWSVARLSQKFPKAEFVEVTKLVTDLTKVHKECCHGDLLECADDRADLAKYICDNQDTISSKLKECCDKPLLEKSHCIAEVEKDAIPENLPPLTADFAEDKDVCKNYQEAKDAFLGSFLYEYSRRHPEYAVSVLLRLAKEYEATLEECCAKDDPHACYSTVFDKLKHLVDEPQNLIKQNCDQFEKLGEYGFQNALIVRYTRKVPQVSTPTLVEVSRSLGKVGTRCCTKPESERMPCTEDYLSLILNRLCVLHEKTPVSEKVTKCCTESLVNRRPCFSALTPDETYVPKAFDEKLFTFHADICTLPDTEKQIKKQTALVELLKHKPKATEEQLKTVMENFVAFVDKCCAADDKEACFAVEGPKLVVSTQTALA

`CN1C(=O)C2C(C1=O)C1C=C(CCCO)C2C(C2CC2)N1Cc1cccc(OC(F)(F)F)c1` (stereo not given): the composite z-score in the assay with Albumin (Bos taurus) was 1.04; in assay [2], 0.0934; in assay [3] it was -0.023; in assay [4], 0.911; in assay [5] it was 2.55; in assay [6], 0.956. The composite z-score in the assay with Sam68 (KHDRBS1) was 1.3; in assay [7], -0.535; in [8], 0.983. In addition, in [1], the composite Z-score is 0.35 (inactive).
In the case of `O=C1N(CCS(=O)(=O)c2ccccc2)c2ccccc2C[C@]12N=C(c1ccc(OCCCO)cc1)O[C@@H]2c1ccccc1`, the composite z-score with Albumin (Bos taurus) is 0.815; in [2], -0.221; in assay [3], -0.0694; in assay [4], 0.584; in assay [5], 3.22; in assay [6], 2.17. The composite z-score in the assay with Sam68 (KHDRBS1) is 1.29; in assay [7], 1.25; in assay [8], 1.05. In [1], the composite Z-score was 1.86 (inactive).
In the case of `COCCOC(=O)N1C(=O)[C@@]2(c3cc(C#CCCO)ccc31)[C@H](c1ccccc1OCCO)N1[C@H](c3ccccc3)[C@H](c3ccccc3)OC(=O)[C@H]1[C@@H]2C(N)=O`, the composite z-score with Albumin (Bos taurus) is -0.0956; in assay [2] it was -0.0054; in [3], -0.118; in [4] it was 0.578; in [5], 1.89; in assay [6], 0.128. For the same molecule, the results for the composite z-score (in the assay on Sam68 (KHDRBS1); in assay [7]; in assay [8]) were 1.3, 0.0193 and 1.05, respectively. Further, in assay [1], the composite Z-score was -0.0135 (inactive).
As to `CC(C)C[C@@H]1NC(=O)[C@@]23C(=O)N[C@@H](Cc4ccccc4)C2[C@H](C)[C@@]2(C)O[C@H]2C3/C=C/C/C=C\CNC(=O)CNC1=O` (stereo not given in full), the composite z-score in the assay with Albumin (Bos taurus) was 0.0829; in assay [2] it was -0.0869; in assay [3] it was -0.14; in assay [4], 0.719; in assay [5], 0.283; in assay [6] it was 0.0471. Besides, the results for the composite z-score (in the assay on Sam68 (KHDRBS1); in [7]; in [8]) were 0.613, 0.322 and 0.423, respectively. In addition, in assay [1], the composite Z-score was -0.568 (inactive).
On to `CCCC#C[Si](O[C@H](CC)c1cn(Cc2ccccc2)nn1)(C(C)C)C(C)C`, for which the composite z-score was 0.603 in the assay with Albumin (Bos taurus); 0.151 in assay [2]; 0.0263 in [3]; 0.365 in assay [4]; 0.855 in assay [5]; -0.193 in [6]. In addition, the composite z-score in the assay on Sam68 (KHDRBS1) was 0.793; in [7] it was 0.379; in assay [8], 0.572. The composite Z-score in assay [1] is 0.244 (inactive).
For `OCCCC1=CC(c2ccc(CN3CCCC3)cc2)N(Cc2cccc(OC(F)(F)F)c2)CC1` (stereo not given), the composite z-score with Albumin (Bos taurus) was 0.465; in [2], 0.0642; in [3], -0.0907; in assay [4], -0.0985; in [5] it was 0.251; in assay [6], -0.309. Also, the composite z-score was -0.0506 in the assay on Sam68 (KHDRBS1), 0.248 in [7] and -0.796 in assay [8]. Further, the composite Z-score in assay [1] is 0.451 (inactive).
Turning to `CN(C)CCCCNC(=O)[C@H]1C[C@H]2C(=O)NCC(=O)N2[C@H]1c1ccc(O)cc1`, the composite z-score with Albumin (Bos taurus) was -0.411; in [2], -0.368; in assay [3] it was -0.13; in assay [4] it was 0.712; in assay [5], 0.0967; in assay [6], -0.537. Moreover, the results for the composite z-score (with Sam68 (KHDRBS1); in assay [7]; in assay [8]) were -0.714, 0.367 and 0.342, respectively. Also, the composite Z-score in assay [1] was 0.312 (inactive).
For `CCOC(=O)C[C@H]1[C@H](OC(=O)c2ccccc2-c2ccccc2)[C@@H](NC(=O)c2ccc3ccccc3c2)c2cc(OCCCO)ccc2N1C(=O)Cc1ccc(OC)cc1`, the composite z-score with Albumin (Bos taurus) is 0.227; in assay [2], -0.186; in [3], -0.101; in assay [4] it was -0.165; in assay [5], 0.14; in [6], 0.232. For the same molecule, the composite z-score is -0.868 in the assay with Sam68 (KHDRBS1), -0.341 in assay [7] and -0.12 in [8]. Further, the composite Z-score in [1] is 0.25 (inactive).
Take `O=C1O[C@@H](c2ccccc2)[C@@H](c2ccccc2)N2[C@@H](c3ccc(OCCO)cc3)[C@]3(C(=O)Nc4ccc(C#CC5(O)CCCCCC5)cc43)[C@@H](C(=O)Nc3nc4ccccc4s3)[C@H]12`: the composite z-score is 0.691 in the assay with Albumin (Bos taurus); 0.0169 in assay [2]; -0.0664 in [3]; 0.608 in assay [4]; 2.31 in [5]; 0.36 in assay [6]. Also, the composite z-score in the assay on Sam68 (KHDRBS1) turned out to be 1.29; in assay [7], 0.583; in assay [8] it was 1.01. Moreover, the composite Z-score in assay [1] was -0.144 (inactive).
Regarding `COC(=O)[C@@]1(Cc2ccccc2)N=C(c2ccc(OCCCO)cc2)O[C@H]1c1ccccc1CN=[N+]=[N-]`, the composite z-score in the assay with Albumin (Bos taurus) is -0.158; in [2], 0.0655; in assay [3] it was -0.12; in [4], 0.6; in assay [5], 2.02; in assay [6], -0.415. For the same molecule, the composite z-score in the assay with Sam68 (KHDRBS1) is 1.2; in assay [7], -0.111; in assay [8] it was 0.505. Also, the composite Z-score in assay [1] was 0.282 (inactive).
As to `O=C(NCc1ccccc1)[C@@H]1c2ccccc2C(=O)N(Cc2ccc(OC(F)(F)F)cc2)[C@H]1c1ccc(CO)cc1`, the composite z-score in the assay with Albumin (Bos taurus) is 0.0192; in assay [2] it was -0.155; in assay [3] it was -0.11; in assay [4], 0.694; in assay [5] it was 2.29; in assay [6], 0.633. The composite z-score was 0.258 with Sam68 (KHDRBS1), -0.431 in [7] and -0.278 in assay [8]. In addition, the composite Z-score in [1] is 2.41 (inactive).
As for `CCCNC(=O)[C@@]1(Sc2ccc(C)cc2)CC(=O)N(Cc2ccccc2Cl)[C@@H]1c1ccc(CO)cc1I`, the composite z-score is -0.266 with Albumin (Bos taurus); 0.965 in assay [2]; -0.0836 in assay [3]; 0.529 in assay [4]; 0.649 in [5]; -0.0685 in assay [6]. Also, the composite z-score with Sam68 (KHDRBS1) was -0.169; in assay [7] it was -1.56; in assay [8], 0.0737. In addition, the composite Z-score in assay [1] was -0.588 (inactive).
`CCCN1C(=O)[C@]2(CCC(=O)OC(C)(C)C)N=C(c3ccc(OCCCO)cc3)O[C@@H]2c2ccccc21`: the composite z-score in the assay with Albumin (Bos taurus) was 0.151; in assay [2] it was -0.0044; in [3] it was -0.0732; in assay [4] it was 0.2; in assay [5] it was 1.42; in assay [6] it was 0.651. Besides, the composite z-score with Sam68 (KHDRBS1) was determined as 0.8; in assay [7], 0.405; in [8], 1.03. The composite Z-score in assay [1] was -0.12 (inactive).
Take `O=C(NCCN1CCOCC1)[C@@H]1c2ccccc2C(=O)N(Cc2ccccc2C(F)(F)F)[C@H]1c1ccc(CO)cc1`: the composite z-score was 0.0089 with Albumin (Bos taurus); -0.425 in assay [2]; -0.108 in assay [3]; 0.341 in [4]; -0.0272 in [5]; 2.49 in assay [6]. The composite z-score in the assay on Sam68 (KHDRBS1) was 1.29; in [7], -0.93; in assay [8], 0.0882. The composite Z-score in assay [1] is -0.141 (inactive).
